Results: PubChem BioAssay

Experiment: probe aEGFR binding to arrayed compounds – biochemical, biotinylated probe, 635/667 nm fluorescence, primary screen (AID 1097);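 also: probe is a biotinylated anti-EGFR antibody binding compounds printed on slides; score combines fluorescence near 667 nm and signal to noise of each spot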
Conditions: small-molecule microarray, higher = more signal
Compound CC(C)=NO[C@H](C)c1cn([C@H](CO)Cc2ccccc2)nn1 has a composite z-score of -0.0406. CCOC(=O)[C@H](CC(C)C)NC(=O)CCC1CC(OC(=O)NCc2cccc3ccccc23)CC2(CCCC(COC(=O)NCCOc3ccccc3)O2)O1 (stereo partly specified) showed a composite z-score of -0.171. Compound O=C1C[C@@H](O)[C@@H](O)[C@@H]2[C@@H]3C(=O)N(C[C@@H]4CCCO4)C(=O)[C@@H]3CC[C@@H]12 has a composite z-score of 0.091. CCOC(=O)[C@H](CC(C)C)NC(=O)CCC1CC(OC(=O)NCc2cccc3ccccc23)CC2(CCCC(COC(=O)NCCc3ccc(Cl)cc3)O2)O1 (stereo partly specified) gave a composite z-score of -0.0334. With CO[C@H]1COC(=O)CC=C[C@@H](C)[C@H](NS(=O)(=O)c2ccc(C)cc2)COC(=O)CCC[C@@H]1C the composite z-score was -0.067. For CO[C@H]1COC(=O)[C@H](C)NC(=O)CC=C[C@@H](C)[C@H](OC)COC(=O)[C@@H](OCc2ccccc2)C=C[C@@H]1C, the composite z-score was -0.15. CCCNC(=O)OC[C@H]1O[C@H](CCON=C(C)CCN2CCCc3nc(C)c(C)cc32)C=C[C@@H]1Oc1ccc(OC)cc1 gave a composite z-score of 0.101. For C#CCCCON=C1C[C@@H](O)[C@@H](O)[C@@H]2[C@@H]3C(=O)N(CC)C(=O)[C@@H]3CC[C@@H]12, the composite z-score was -0.0972. For COC(=O)[C@H](C)NC(=O)CCC1CC(OC(=O)NCc2ccc3c(c2)OCO3)CC2(CCCC(COC(=O)NCC3CCCCC3)O2)O1 (stereo partly specified), the composite z-score was -0.0139. Compound CO[C@H]1COC(=O)CC=C[C@@H](C)[C@H](OC)COC(=O)[C@@H]2CCCN2C(=O)CC=C[C@@H]1C has a composite z-score of 0.0115. CON=C[C@@H](NS(=O)(=O)c1ccc(C)cc1)[C@H](C)C=CCC(=O)OC showed a composite z-score of -0.289. Work on COc1cccc([C@H]2Oc3ccc(OC)cc3C(=NO[C@H](C)c3cn([C@H](CO)Cc4ccccc4)nn3)[C@@H]2O)c1 yielded a composite z-score of -0.188. In the case of COc1ccc(COC(=O)NN=C2C[C@@H](O)[C@@H](O)[C@@H]3[C@@H]4C(=O)N(c5cccc(Oc6ccccc6)c5)C(=O)[C@@H]4CC[C@@H]23)cc1, the composite z-score is reported as -0.0953. CO[C@@H]1COC(=O)CC=C[C@H](C)[C@H](OC)COC(=O)[C@H](C)NC(=O)CC=C[C@H]1C gave a composite z-score of -0.0109. Work on O=C1C[C@@H](O)[C@@H](O)[C@@H]2[C@@H]3C(=O)N(C[C@@H]4CCCO4)C(=O)[C@@H]3CC[C@H]12 yielded a composite z-score of -0.0118. For COC(=O)[C@@H]1CC[C@@H](C)[C@H](c2ccc(Br)cc2)N1, the composite z-score was -0.125. For COC(=O)[C@@H]1CC[C@H](C)[C@@H](c2ccc(C)cc2)N1C(=O)c1ccc(C=NO[C@H](C)c2cn([C@@H]3COC[C@H]3O)nn2)cc1, the composite z-score was 0.212. In the case of Cn1c(=O)n2n(c1=O)[C@H]1[C@H](O)[C@@H]3O[C@@H]3C(=NOCc3ccccc3)[C@H]1CC2, the composite z-score is reported as -0.118. CCOC(=O)NN=C1C[C@@H](O)[C@@H](O)[C@@H]2[C@@H]3C(=O)N(c4cccc(Oc5ccccc5)c4)C(=O)[C@@H]3CC[C@@H]12 gave a composite z-score of -0.163. For COC(=O)[C@H](C)NC(=O)CCC1CC(OC(=O)NCc2cccc3ccccc23)CC2(CCCC(COC(=O)NCC(c3ccccc3)c3ccccc3)O2)O1 (stereo partly specified), the composite z-score was -0.0509. Cc1ccc(S(=O)(=O)n2c3ccccc3c3nnc(C(=O)c4ccccc4)nc32)cc1 gave a composite z-score of 0.0099. COC(=O)C=CCCc1coc(C=CCNC(=O)OC)n1 showed a composite z-score of 0.161. For CON=C1[C@H]2CCn3c(=O)n(-c4ccccc4)c(=O)n3[C@H]2[C@H](O)[C@@H]2O[C@H]12, the composite z-score was -0.177. Compound CC(C)=CCCC(C)=CCON=C1C[C@@H](O)[C@@H](O)[C@@H]2[C@@H]3C(=O)N(C4CCCCC4)C(=O)[C@@H]3CC[C@@H]12 has a composite z-score of -0.0956. In the case of O=C1[C@H]2[C@H]3[C@H](O)[C@H](O)CC(=NOC[C@@H](O)COCc4ccco4)[C@H]3CC[C@H]2C(=O)N1C[C@@H]1CCCO1, the composite z-score is reported as 0.0872. O=C(NN=C1C[C@@H](O)[C@@H](O)[C@@H]2[C@@H]3C(=O)N(C[C@@H]4CCCO4)C(=O)[C@@H]3CC[C@@H]12)OCc1ccccc1 gave a composite z-score of -0.0947. In the case of COc1ccc(C#C[C@@H]2C=C[C@H](OC(C)=O)[C@@H](COC(C)=O)O2)cc1, the composite z-score is reported as -0.122. CC(C)CON=C1C[C@@H](O)[C@@H](O)[C@@H]2[C@@H]3C(=O)N(c4cccc(Oc5ccccc5)c4)C(=O)[C@@H]3CC[C@@H]12 gave a composite z-score of -0.109. CCOC(=O)[C@H](CC(C)C)NC(=O)CCC1CC(OC(=O)NCc2cccc3ccccc23)CC2(CCCC(COC(=O)NCc3cccc(C(F)(F)F)c3)O2)O1 (stereo partly specified) gave a composite z-score of -0.137. Work on C#CCCCON=C1C[C@@H](O)[C@@H](O)[C@@H]2[C@@H]3C(=O)N(Cc4ccccc4)C(=O)[C@@H]3CC[C@@H]12 yielded a composite z-score of -0.14. COc1ccc(O[C@H]2C=C[C@@H](c3ccccc3)O[C@@H]2CON=CC[C@@H]2C=C[C@H](OC(C)=O)[C@@H](COC(C)=O)O2)cc1 showed a composite z-score of -0.0267. With CC(C)(C)N1C(=O)[C@H]2[C@H]3[C@H](O)[C@H](O)CC(=O)[C@H]3CC[C@H]2C1=O the composite z-score was -0.0333. For Cc1cc2c(nc1C)CCCCN2CC(C)ON=C[C@@H](C)[C@H](OCc1ccccc1)C(C)C (stereo partly specified), the composite z-score was -0.3. Work on C#CCCCON=C1C[C@@H](O)[C@@H](O)[C@@H]2[C@@H]3C(=O)N(CCC(=O)OCC)C(=O)[C@@H]3CC[C@H]12 yielded a composite z-score of -0.0419. In the case of CCOC(=O)[C@H](CC(C)C)NC(=O)CCC1CC(OC(=O)NCc2cccc3ccccc23)CC2(CCCC(COC(=O)NCCOC)O2)O1 (stereo partly specified), the composite z-score is reported as 0.0576. COc1ccc(COC(=O)NN=C2C[C@@H](O)[C@@H](O)[C@@H]3[C@@H]4C(=O)N(c5ccc(F)cc5F)C(=O)[C@@H]4CC[C@H]23)cc1 gave a composite z-score of -0.171.
